This note sets out measurements from article PMC12864922, “TDP-43 directly inhibits mRNA accumulation in neurites through modulation of mRNA stability”.

Changes are numbered by the printed parent chain. Whole data set: some 9,900 sequences, median “r (bound/input frequency ratio)” near 0.7, cut for the highest 2% near 6.5. The sample as a whole holds a higher share of the highest values than the screen did.

Sequences and labels used below:
B1: ENSMUSG00000004113.301|Cacna1b (ssRNA)
RNA: GGGAGUUCUACAGUCCGACGAUCGCUUCGAUAUCCGCAUGCUAAGGCACUCCUUGGUGUGGUCUCUCUGUUUUGAAACUUCUGAUGACUUCUUGGUGGCUUGUUGUCUUCUACCCCAUGUUUCUCACAGGAUCUGUGUGUGUGUGUGUGUGUGUGUGUGUGUGUGUGUGUGUGUGUGUUAGCAUGUGUGUAUUAGCGUGUGUGAGUGUGUGAGCAUGCACGAGUCAUAGGAGAUGCAGGUGUAUGUGUGUGGUGUGCAUAUGUGUAUGUGUGUGUGUGUGUGUGUGUGUGUAGGUGUGUUCAGCUCUUGCGGUCGCACUAGUGUGGAAUUCUCGGGUGUCAAGG
B2: ENSMUSG00000090935.77|Synj2bp|54:58 (ssRNA)
RNA: GGGAGUUCUACAGUCCGACGAUCGCUUCGAUAUCCGCAUGCUACUUUGUCAGCAUAGGCAGGAGUCCUUUAGGAUUUCUGCCUAUCAGUAAAAGAACAUACUAACCCAAGUUCUACCUUCAGUGGAUUAAAGUUUCAUUAAGUGAAAAUGGAAAGAAAGUAGAAUUACUUGGUAAGAGGCCAAAUGAGGAUACAGAGGCUGAAGAAGAUUGAAAGGAGCUAGUGUAAACAAACAAACAAACAAACAAACAAAAAACCAAACCCCAAAACAAAAACAAAAACAAAACAAAAUUGGAGAAAGCAGCUCUUGCGGUCGCACUAGUGUGGAAUUCUCGGGUGUCAAGG
B3: ENSMUSG00000090935.14|Synj2bp|150:154 (ssRNA)
RNA: GGGAGUUCUACAGUCCGACGAUCGCUUCGAUAUCCGCAUGCUAGAGAGCAGUCAGAUAUGAACGGACGGGUGGAUUAUUUAGUCACGGAGGAAGAGAUCAACCUGACGAGAGGACCUUCGGGUAAAUGGCCAAGAUCUGAAGAACCUGCUGCACCAAGAUGCUGUAGACCUCUUCCGUAAUGCGGGAUGUGCACACACCCUGAGAGUACAGCACAGGUUACCAGUGCAGAAUGGACCUAUAGUACAUCGAGGUGAAGGAGAGCCAAGUGGAGUUCCUGUAGCUAUGGUGCUGCUACCAGUGUUCUCUUGCGGUCGCACUAGUGUGGAAUUCUCGGGUGUCAAGG
B4: ENSMUSG00000090935.23|Synj2bp (ssRNA)
RNA: GGGAGUUCUACAGUCCGACGAUCGCUUCGAUAUCCGCAUGCUAUCAACCUGACGAGAGGACCUUCGGGUAAAUGGCCAAGAUCUGAAGAACCUGCUGCACCAAGAUGCUGUAGACCUCUUCCGUAAUGCGGGAUGUGCUGUGUCCCUGAGAGUACAGCACAGGUUACCAGUGCAGAAUGGACCUAUAGUACAUCGAGGUGAAGGAGAGCCAAGUGGAGUUCCUGUAGCUAUGGUGCUGCUACCAGUGUUUGCCCUCACCAUGGUAGCAGUUUGGGCCUUCGUGAGAUACCGAAAGCAGCUUUGCUCUUGCGGUCGCACUAGUGUGGAAUUCUCGGGUGUCAAGG
B5: ENSMUSG00000031028.306|Tub|133:137 (ssRNA)
RNA: GGGAGUUCUACAGUCCGACGAUCGCUUCGAUAUCCGCAUGCUAAUUGCCAUCAGAGAACCCUCAGCGAGGUAGCCUUUGUUUACAGUCUAGUUUCUAGAGGGCAGUAGGACUUCCAUGCUGGGGCUGGCCUAUCUCCUGAUGAAAGAUUACAGUGCCAUCUCCUUCCCAUAGUUCACACACUGCCCUCCCUCCCUGACUUUAUAGGGAGAAAUCUCCUGACAUUAGAGGUGAUAGAAACCAGAGCUUUAGUCUAGUCAGGCUGUUUCUCUGGGUUGACAAGUUUAAGGUUGAACAGGCUGAUUCUCUUGCGGUCGCACUAGUGUGGAAUUCUCGGGUGUCAAGG
B6: ENSMUSG00000004113.120|Cacna1b (ssRNA)
RNA: GGGAGUUCUACAGUCCGACGAUCGCUUCGAUAUCCGCAUGCUAGGGACUUUCUGAGCCUCGUGGAGAGUGUGGUUUGUCCAAAUGUGUGGCAUGGGAGAUAGGGUACCCCUGAAAGCAAGGAAAGGAGCCCAGCUGUGGCCUGGUAGCACCUGCCGGCACCAGUGAUCUCACGUCUCUUGUGGUCUUGGAGUCAAAUAGCACAUGUAUGUAGAGAUGCGCUCAAGGGCCUGCCUUUCACCUACACUGUCACCAUAACAGGGACCAAAUCUGGAGGAUGUCCUUGCUGUUGAUUCUGGUUUUCACUCUUGCGGUCGCACUAGUGUGGAAUUCUCGGGUGUCAAGG
B7: ENSMUSG00000061578.1213|Ksr2|85:89 (ssRNA)
RNA: GGGAGUUCUACAGUCCGACGAUCGCUUCGAUAUCCGCAUGCUAUCUCACACCCCUGUCCCCGUCCCCUCCACCCCCCGGCAGCAUGCUUCACUCUAUGAAUGAGCCGCUGGGAUAUUGACAUGGAGAACACAUGAUGGAAAAAGCCUCCACACCCAACAUAACUCUCCAGAGAGAUAUUGAAAGUGAUGGGCAGAGAGUCUGACAAUGACCCAGGGGUCAUUGUGAGUCCUAGGCUGAAUCUGUAAUGGGGUCCAAAGUGCAGGAGAGACUGCAUUCACCUUGUUGGUGGGGUGGGGCUUCUUCUCUUGCGGUCGCACUAGUGUGGAAUUCUCGGGUGUCAAGG
B8: ENSMUSG00000061578.1434|Ksr2|139:143;234:238 (ssRNA)
RNA: GGGAGUUCUACAGUCCGACGAUCGCUUCGAUAUCCGCAUGCUACAUUGCCAACAUGUUGCUGGGAAAGAAUAUUUGAUUUAGAUGCCAAUCAGGAAGGCAAGUAGGAUGGAUGGAUGAGUGAGUGGAUAGGUAGGUAUAUAAAUGGAUGGAUGGGUGAUGGAUGGGUAAAUGAAUGGAUAGCAUACUGAAUGAAUGGAUGAUGGAUGAAUGGAUGGGUAGGUGGGUAGAUAGGUAUAUGAAUGAAUGGAUGAAUGGAUGGGUGAAUGGAUGGAUAGCAUACUGAAUAAAUGGAUGGAUGGAUGCUCUUGCGGUCGCACUAGUGUGGAAUUCUCGGGUGUCAAGG
B9: ENSMUSG00000061578.1429|Ksr2 (ssRNA)
RNA: GGGAGUUCUACAGUCCGACGAUCGCUUCGAUAUCCGCAUGCUAAGAUCUGUCUUGCUCUCUGUCUCUCUCACUCAUUGCCAACAUGUUGCUGGGAAAGAAUAUUUGAUUUAGAUGCCAAUCAGGAAGGCAAGUAGGAUGGAUGGAUGAGUGAGUGGAUAGGUAGGUAUAUAAAUGGAUGGAUGGGUGAUGGAUGGGUAAAUGAAUGGAUAGGUAUGUGAAUGAAUGGAUGAUGGAUGAAUGGAUGGGUAGGUGGGUAGAUAGGUAUAUGAAUGAAUGGAUGAAUGGAUGGGUGAAUGGAUGGACUCUUGCGGUCGCACUAGUGUGGAAUUCUCGGGUGUCAAGG
B10: ENSMUSG00000061578.1432|Ksr2 (ssRNA)
RNA: GGGAGUUCUACAGUCCGACGAUCGCUUCGAUAUCCGCAUGCUAGUCUCUCUCACUCAUUGCCAACAUGUUGCUGGGAAAGAAUAUUUGAUUUAGAUGCCAAUCAGGAAGGCAAGUAGGAUGGAUGGAUGAGUGAGUGGAUAGGUAGGUAUAUAAAUGGAUGGAUGGGUGAUGGAUGGGUAAAUGAAUGGAUAGGUAUGUGAAUGAAUGGAUGAUGGAUGAAUGGAUGGGUAGGUGGGUAGAUAGGUAUAUGAAUGAAUGGAUGAAUGGAUGGGUGAAUGGAUGGAUAGGUAUGUGAAUAAAUGCUCUUGCGGUCGCACUAGUGUGGAAUUCUCGGGUGUCAAGG
B11: ENSMUSG00000061578.1433|Ksr2 (ssRNA)
RNA: GGGAGUUCUACAGUCCGACGAUCGCUUCGAUAUCCGCAUGCUACUCACUCAUUGCCAACAUGUUGCUGGGAAAGAAUAUUUGAUUUAGAUGCCAAUCAGGAAGGCAAGUAGGAUGGAUGGAUGAGUGAGUGGAUAGGUAGGUAUAUAAAUGGAUGGAUGGGUGAUGGAUGGGUAAAUGAAUGGAUAGGUAUGUGAAUGAAUGGAUGAUGGAUGAAUGGAUGGGUAGGUGGGUAGAUAGGUAUAUGAAUGAAUGGAUGAAUGGAUGGGUGAAUGGAUGGAUAGGUAUGUGAAUAAAUGGAUGGACUCUUGCGGUCGCACUAGUGUGGAAUUCUCGGGUGUCAAGG
B12: ENSMUSG00000061578.1433|Ksr2|145:149;240:244 (ssRNA)
RNA: B11 RNA with G188C, U189A, A190U, U191A, G192C, G283C, U284A, A285U, U286A, G287C
B13: ENSMUSG00000061578.1431|Ksr2|157:161;252:256 (ssRNA)
RNA: GGGAGUUCUACAGUCCGACGAUCGCUUCGAUAUCCGCAUGCUACUCUCUGUCUCUCUCACUCAUUGCCAACAUGUUGCUGGGAAAGAAUAUUUGAUUUAGAUGCCAAUCAGGAAGGCAAGUAGGAUGGAUGGAUGAGUGAGUGGAUAGGUAGGUAUAUAAAUGGAUGGAUGGGUGAUGGAUGGGUAAAUGAAUGGAUAGCAUACUGAAUGAAUGGAUGAUGGAUGAAUGGAUGGGUAGGUGGGUAGAUAGGUAUAUGAAUGAAUGGAUGAAUGGAUGGGUGAAUGGAUGGAUAGCAUACUGAACUCUUGCGGUCGCACUAGUGUGGAAUUCUCGGGUGUCAAGG
B14: ENSMUSG00000061578.1430|Ksr2 (ssRNA)
RNA: GGGAGUUCUACAGUCCGACGAUCGCUUCGAUAUCCGCAUGCUAGUCUUGCUCUCUGUCUCUCUCACUCAUUGCCAACAUGUUGCUGGGAAAGAAUAUUUGAUUUAGAUGCCAAUCAGGAAGGCAAGUAGGAUGGAUGGAUGAGUGAGUGGAUAGGUAGGUAUAUAAAUGGAUGGAUGGGUGAUGGAUGGGUAAAUGAAUGGAUAGGUAUGUGAAUGAAUGGAUGAUGGAUGAAUGGAUGGGUAGGUGGGUAGAUAGGUAUAUGAAUGAAUGGAUGAAUGGAUGGGUGAAUGGAUGGAUAGGUACUCUUGCGGUCGCACUAGUGUGGAAUUCUCGGGUGUCAAGG
B15: ENSMUSG00000061578.1430|Ksr2|163:167 (ssRNA)
RNA: B14 RNA with G206C, U207A, A208U, U209A, G210C
B16: ENSMUSG00000061578.1432|Ksr2|151:155;246:250 (ssRNA)
RNA: B10 RNA with G194C, U195A, A196U, U197A, G198C, G289C, U290A, A291U, U292A, G293C

Chain of TDP-43 (Q13148 whole entry): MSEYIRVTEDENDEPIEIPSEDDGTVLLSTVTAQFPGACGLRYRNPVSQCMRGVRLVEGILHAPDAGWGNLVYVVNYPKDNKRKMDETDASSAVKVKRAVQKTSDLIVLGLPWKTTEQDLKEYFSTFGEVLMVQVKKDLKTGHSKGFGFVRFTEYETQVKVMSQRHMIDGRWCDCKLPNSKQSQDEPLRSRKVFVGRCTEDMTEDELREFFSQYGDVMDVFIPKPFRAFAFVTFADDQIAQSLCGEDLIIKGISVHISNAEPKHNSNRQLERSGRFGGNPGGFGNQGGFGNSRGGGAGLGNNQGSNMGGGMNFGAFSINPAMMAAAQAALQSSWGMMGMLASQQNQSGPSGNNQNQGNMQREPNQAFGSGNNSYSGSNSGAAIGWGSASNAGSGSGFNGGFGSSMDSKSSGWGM

This assay addresses TDP-43 (Homo sapiens, UniProt Q13148 1-414). The experiment in a line: RNA Bind-n-Seq with designed 260-mer pool; 25 mM Tris-HCl, 150 mM KCl, 3 mM MgCl2, BSA (printed 500 mg/mL), 20 units/mL SUPERase IN; pH not stated; 500 nM RNA pool, 1 h, 4 C; TDP-43 5, 50, 500 nM; high values mean tight binding. Particulars: protein: recombinant; tags: SBP (GST cleaved off with PreScission; pGEX-GST-SBP). An outline of the steps: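 For each oligo, R gives binding as its mapped-read-normalized abundance after pulldown divided by its abundance in input. Bead-captured SBP-tagged TDP-43 (5, 50 or 500 nM) was incubated with 500 nM of an in vitro-transcribed 260-nt 3′ UTR oligo pool for 1 h at 4 °C in 25 mM Tris-HCl, 150 mM KCl, 3 mM MgCl2, BSA and SUPERase IN on streptavidin beads. Washed, biotin-eluted RNA was reverse transcribed, PCR-amplified and sequenced.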
On to B1, for which the binding signal is 5.79 R (bound/input frequency ratio).

Take B2: the binding signal is 0.449 R (bound/input frequency ratio).

Turning to B3, the binding signal was 2.14 R (bound/input frequency ratio).

For the molecule B4, the binding signal was 1.15 R (bound/input frequency ratio).

In the case of B5, the binding signal is 0.368 R (bound/input frequency ratio).

For B6, the binding signal is 1.21 R (bound/input frequency ratio).

B7: the binding signal is 0.376 R (bound/input frequency ratio).

On to B8, for which the binding signal is 3.79 R (bound/input frequency ratio).

As for B9, the binding signal was 4.48 R (bound/input frequency ratio).

As to B10, the binding signal was 6.18 R (bound/input frequency ratio).

Regarding B11, the binding signal is 6.35 R (bound/input frequency ratio).

In the case of B12, the binding signal is 7.14 R (bound/input frequency ratio).

Regarding B13, the binding signal is 7.04 R (bound/input frequency ratio).

For B14, the binding signal was 6.58 R (bound/input frequency ratio).

Consider B15, for which the binding signal was 5.26 R (bound/input frequency ratio).

Consider B16, for which the binding signal was 5.51 R (bound/input frequency ratio).
